{"source": "PubChem BioAssay AID1159580", "about": "(chemical genetic matrix, 2015)", "assay": "chemical genetic growth profiling, strain panel (AID 1159580);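 also: tested at 20 µM; growth read once vehicle control cultures reached saturation at 30 °C; 1 = growth at the plate median or of vehicle wells; lower values mean less growth of the strain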", "conditions": "S. cerevisiae deletion strains, growth OD", "note": "Several values for one entry are separate records, joined by “and”; a condition that tells them apart may be missing. Identical values can stand only once. Among all 5,500 compounds or so, about 2,000 (36%) were called active. About 18% were inconclusive and are not listed. Rule as the data show it: active = normalized growth mostly below about 0.91 (no sharp cut-off); inconclusive = no clear call, values can overlap the other calls; inactive = mostly above about 0.92. Some of the results follow.", "data": [{"smiles": "CC[C@@H](C(=O)[C@@H](C)[C@@H](O)[C@H](C)[C@@H]1O[C@@H]([C@@H](CC)C(=O)O)CC[C@@H]1C)[C@H]1OC2(C=C[C@@H](O)[C@]3(CC[C@@](C)([C@H]4CC[C@](O)(CC)[C@H](C)O4)O3)O2)[C@H](C)C[C@@H]1C", "note": "(some centres undefined)", "values": [{"measurement": "normalized growth", "setting": "locus YAL013W, strain DEP1, stronger effect = lower value", "result": "1.02 (inactive)"}, {"measurement": "normalized growth", "setting": "locus YAL021C, strain ccr4, stronger effect = lower value", "result": "0.721 (active)"}, {"measurement": "normalized growth", "setting": "locus YAL026C, strain drs2, stronger effect = lower value", "result": "0.14 (active)"}, {"measurement": "normalized growth", "setting": "locus YAL030W, strain snc1, stronger effect = lower value", "result": "0.906 (active)"}, {"measurement": "normalized growth", "setting": "locus YBL061C, strain skt5, stronger effect = lower value", "result": "0.846 (active)"}, {"measurement": "normalized growth", "setting": "locus YBR009C, strain hhf1, stronger effect = lower value", "result": "0.833 (active)"}, {"measurement": "normalized growth", "setting": "locus YBR021W, strain FUR4, stronger effect = lower value", "result": "0.753 (active)"}, {"measurement": "normalized growth", "setting": "locus YBR023C, strain chs3, stronger effect = lower value", "result": "0.839 (active)"}, {"measurement": "normalized growth", "setting": "locus YBR171W, strain sec66, stronger effect = lower value", "result": "0.887 (active)"}, {"measurement": "normalized growth", "setting": "locus YBR229C, strain ROT2, stronger effect = lower value", "result": "0.932 (inactive)"}, {"measurement": "normalized growth", "setting": "locus YBR231C, strain swc5, stronger effect = lower value", "result": "0.789 (active)"}, {"measurement": "normalized growth", "setting": "locus YBR279W, strain paf1, stronger effect = lower value", "result": "0.94 (inactive)"}, {"measurement": "normalized growth", "setting": "locus YCL011C, strain gbp2, stronger effect = lower value", "result": "0.867 (active)"}, {"measurement": "normalized growth", "setting": "locus YCL016C, strain dcc1, stronger effect = lower value", "result": "0.85 (active)"}, {"measurement": "normalized growth", "setting": "locus YCL029C, strain bik1, stronger effect = lower value", "result": "0.911 (inactive)"}, {"measurement": "normalized growth", "setting": "locus YCL061C, strain MRC1, stronger effect = lower value", "result": "0.923 (inactive)"}, {"measurement": "normalized growth", "setting": "locus YCL069W, strain vba3, stronger effect = lower value", "result": "0.892 (active)"}, {"measurement": "normalized growth", "setting": "locus YCR088W, strain abp1, stronger effect = lower value", "result": "0.877 (active)"}, {"measurement": "normalized growth", "setting": "locus YDL005C, strain med2, stronger effect = lower value", "result": "0.97 (inactive)"}, {"measurement": "normalized growth", "setting": "locus YDL035C, strain GPR1, stronger effect = lower value", "result": "0.876 (inactive)"}, {"measurement": "normalized growth", "setting": "locus YDL040C, strain nat1, stronger effect = lower value", "result": "0.944 (inactive)"}, {"measurement": "normalized growth", "setting": "locus YDL074C, strain BRE1, stronger effect = lower value", "result": "0.963 (inactive)"}, {"measurement": "normalized growth", "setting": "locus YDL101C, strain DUN1, stronger effect = lower value", "result": "0.943 (inactive)"}, {"measurement": "normalized growth", "setting": "locus YDL134C, strain PPH21, stronger effect = lower value", "result": "0.871 (active)"}, {"measurement": "normalized growth", "setting": "locus YDL185W, strain tfp1, stronger effect = lower value", "result": "0.988 (inactive)"}, {"measurement": "normalized growth", "setting": "locus YDL192W, strain arf1, stronger effect = lower value", "result": "0.136 (active)"}, {"measurement": "normalized growth", "setting": "locus YDR001C, strain nth1, stronger effect = lower value", "result": "0.929 (inactive)"}, {"measurement": "normalized growth", "setting": "locus YDR069C, strain doa4, stronger effect = lower value", "result": "0.872 (active)"}, {"measurement": "normalized growth", "setting": "locus YDR101C, strain arx1, stronger effect = lower value", "result": "0.891 (active)"}, {"measurement": "normalized growth", "setting": "locus YDR137W, strain rgp1, stronger effect = lower value", "result": "0.974 (inactive)"}, {"measurement": "normalized growth", "setting": "locus YDR159W, strain sac3, stronger effect = lower value", "result": "0.941 (inactive)"}, {"measurement": "normalized growth", "setting": "locus YDR162C, strain NBP2, stronger effect = lower value", "result": "0.69 (active)"}, {"measurement": "normalized growth", "setting": "locus YDR195W, strain ref2", "result": "1.01 (inactive)"}, {"measurement": "normalized growth", "setting": "locus YDR297W, strain sur2, stronger effect = lower value", "result": "0.919 (active)"}, {"measurement": "normalized growth", "setting": "locus YDR318W, strain mcm21, stronger effect = lower value", "result": "0.825 (active)"}, {"measurement": "normalized growth", "setting": "locus YDR334W, strain swr1, stronger effect = lower value", "result": "0.98 (inactive)"}, {"measurement": "normalized growth", "setting": "locus YDR335W, strain msn5, stronger effect = lower value", "result": "0.927 (inactive)"}, {"measurement": "normalized growth", "setting": "locus YDR388W, stronger effect = lower value", "result": "0.668 (active)"}, {"measurement": "normalized growth", "setting": "locus YDR392W, strain spt3, stronger effect = lower value", "result": "1.09 (inactive)"}, {"measurement": "normalized growth", "setting": "locus YDR502C, strain sam2, stronger effect = lower value", "result": "0.847 (active)"}, {"measurement": "normalized growth", "setting": "locus YEL003W, strain gim4, stronger effect = lower value", "result": "0.885 (active)"}, {"measurement": "normalized growth", "setting": "locus YEL037C, strain rad23, stronger effect = lower value", "result": "0.901 (active)"}, {"measurement": "normalized growth", "setting": "locus YEL061C, strain CIN8 (second series), stronger effect = lower value", "result": "0.948 (inactive)"}, {"measurement": "normalized growth", "setting": "locus YEL061C, strain CIN8, stronger effect = lower value", "result": "0.982 (inactive)"}, {"measurement": "normalized growth", "setting": "locus YER015W, strain faa2, stronger effect = lower value", "result": "0.979 (inactive)"}, {"measurement": "normalized growth", "setting": "locus YER016W, strain bim1, stronger effect = lower value", "result": "0.95 (inactive)"}, {"measurement": "normalized growth", "setting": "locus YER110C, stronger effect = lower value", "result": "1.01 (inactive)"}, {"measurement": "normalized growth", "setting": "locus YER111C, strain swi4, stronger effect = lower value", "result": "0.96 (inactive)"}, {"measurement": "normalized growth", "setting": "locus YER155C, strain BEM2 (second series), stronger effect = lower value", "result": "1.03 (inactive)"}, {"measurement": "normalized growth", "setting": "locus YER155C, strain BEM2, stronger effect = lower value", "result": "1.03 (inactive)"}, {"measurement": "normalized growth", "setting": "locus YER167W, strain BCK2, stronger effect = lower value", "result": "0.914 (inactive)"}, {"measurement": "normalized growth", "setting": "locus YFR010W, strain ubp6, stronger effect = lower value", "result": "0.84 (active)"}, {"measurement": "normalized growth", "setting": "locus YGL078C, strain dbp3, stronger effect = lower value", "result": "0.917 (active)"}, {"measurement": "normalized growth", "setting": "locus YGL086W, strain mad1, stronger effect = lower value", "result": "0.863 (active)"}, {"measurement": "normalized growth", "setting": "locus YGL167C, strain pmr1, stronger effect = lower value", "result": "0.744 (active)"}, {"measurement": "normalized growth", "setting": "locus YGL173C, strain kem1, stronger effect = lower value", "result": "0.917 (inactive)"}, {"measurement": "normalized growth", "setting": "locus YGL227W, strain vid30, stronger effect = lower value", "result": "0.943 (inactive)"}, {"measurement": "normalized growth", "setting": "locus YGL240W, strain doc1, stronger effect = lower value", "result": "1 (inactive)"}, {"measurement": "normalized growth", "setting": "locus YGL248W, strain PDE1, stronger effect = lower value", "result": "0.878 (active)"}, {"measurement": "normalized growth", "setting": "locus YGL253W, strain hxk2, stronger effect = lower value", "result": "0.816 (active)"}, {"measurement": "normalized growth", "setting": "locus YGR078C, strain PAC10, stronger effect = lower value", "result": "0.986 (inactive)"}, {"measurement": "normalized growth", "setting": "locus YGR135W, strain pre9, stronger effect = lower value", "result": "0.932 (inactive)"}, {"measurement": "normalized growth", "setting": "locus YGR252W, strain gcn5, stronger effect = lower value", "result": "0.923 (inactive)"}, {"measurement": "normalized growth", "setting": "locus YHR013C, strain ard1, stronger effect = lower value", "result": "1.07 (inactive)"}, {"measurement": "normalized growth", "setting": "locus YHR027C, strain rpn1, stronger effect = lower value", "result": "0.958 (inactive)"}, {"measurement": "normalized growth", "setting": "locus YHR030C, strain SLT2, stronger effect = lower value", "result": "0.934 (inactive) and 0.145 (active)"}, {"measurement": "normalized growth", "setting": "locus YHR079C, strain IRE1 (second series), stronger effect = lower value", "result": "0.837 (active)"}, {"measurement": "normalized growth", "setting": "locus YHR079C, strain IRE1, stronger effect = lower value", "result": "0.164 (active)"}, {"measurement": "normalized growth", "setting": "locus YHR094C, strain hxt1, stronger effect = lower value", "result": "0.877 (active)"}, {"measurement": "normalized growth", "setting": "locus YHR129C, strain ARP1, stronger effect = lower value", "result": "0.932 (inactive)"}, {"measurement": "normalized growth", "setting": "locus YHR142W, strain chs7, stronger effect = lower value", "result": "0.836 (active)"}, {"measurement": "normalized growth", "setting": "locus YHR200W, strain rpn10, stronger effect = lower value", "result": "0.908 (active)"}, {"measurement": "normalized growth", "setting": "locus YIL066C, strain RNR3, stronger effect = lower value", "result": "0.934 (inactive)"}, {"measurement": "normalized growth", "setting": "locus YIL073C, strain SPO22, stronger effect = lower value", "result": "0.88 (inactive)"}, {"measurement": "normalized growth", "setting": "locus YIL125W, strain kgd1, stronger effect = lower value", "result": "0.785 (active)"}, {"measurement": "normalized growth", "setting": "locus YIR030C, strain dcg1, stronger effect = lower value", "result": "0.892 (active)"}, {"measurement": "normalized growth", "setting": "locus YJL092W, strain hpr5, stronger effect = lower value", "result": "0.903 (active)"}, {"measurement": "normalized growth", "setting": "locus YJL095W, strain BCK1 (second series), stronger effect = lower value", "result": "0.875 (active)"}, {"measurement": "normalized growth", "setting": "locus YJL095W, strain BCK1, stronger effect = lower value", "result": "0.819 (inactive) and 0.137 (active)"}, {"measurement": "normalized growth", "setting": "locus YJL115W, strain asf1, stronger effect = lower value", "result": "0.985 (inactive)"}, {"measurement": "normalized growth", "setting": "locus YJL129C, strain trk1, stronger effect = lower value", "result": "0.707 (active)"}, {"measurement": "normalized growth", "setting": "locus YJL134W, strain LCB3, stronger effect = lower value", "result": "0.949 (inactive)"}, {"measurement": "normalized growth", "setting": "locus YJL154C, strain vps35, stronger effect = lower value", "result": "0.821 (active)"}, {"measurement": "normalized growth", "setting": "locus YJL164C, strain tpk1, stronger effect = lower value", "result": "0.883 (active)"}, {"measurement": "normalized growth", "setting": "locus YJL166W, strain qcr8, stronger effect = lower value", "result": "0.926 (inactive)"}, {"measurement": "normalized growth", "setting": "locus YJL168C, strain set2, stronger effect = lower value", "result": "0.873 (active)"}, {"measurement": "normalized growth", "setting": "locus YJL187C, strain SWE1 (second series), stronger effect = lower value", "result": "0.916 (inactive)"}, {"measurement": "normalized growth", "setting": "locus YJL187C, strain SWE1, stronger effect = lower value", "result": "0.935 (inactive)"}, {"measurement": "normalized growth", "setting": "locus YJR043C, strain POL32, stronger effect = lower value", "result": "0.968 (inactive)"}]}]}
